The campaign covered roughly 1,900 compounds. About 50 (3%) showed an effect of 50% or more. Many of the other results were omitted from the sample, so strong results are more common in it than they were.

Sequence of p38/MK2 protein–protein interaction (VF-p38α / GST-MK2) (Q16539 2-360 limits assumed): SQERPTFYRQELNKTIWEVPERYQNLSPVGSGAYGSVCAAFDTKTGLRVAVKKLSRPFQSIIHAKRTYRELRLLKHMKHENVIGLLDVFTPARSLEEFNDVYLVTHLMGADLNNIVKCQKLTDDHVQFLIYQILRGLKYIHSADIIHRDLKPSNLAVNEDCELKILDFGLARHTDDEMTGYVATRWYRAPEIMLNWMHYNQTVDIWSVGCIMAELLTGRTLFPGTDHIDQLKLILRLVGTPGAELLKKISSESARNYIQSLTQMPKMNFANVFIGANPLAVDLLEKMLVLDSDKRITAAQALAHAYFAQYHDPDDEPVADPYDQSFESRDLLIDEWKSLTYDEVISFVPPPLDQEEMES

This test concerns the target p38/MK2 protein–protein interaction (VF-p38α / GST-MK2) (Homo sapiens, UniProt Q16539). Kind of test: primary screen, percent of control activity; higher = less effect of the substance. Further details: species or system HEK293T cell lysate transfected with VF-p38α and GST-MK2; unclear (methods say 'quintuplet replicates'). The gist of the method: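 Lysate of HEK293T cells transfected with Flag-tagged p38α and GST-MK2, complex detected by TR-FRET with anti-Flag-Tb and anti-GST-d2 antibodies. Five replicates per compound. Signal normalised to percent of DMSO control.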
For the compound `COc1ccc(C2C(=O)c3ccccc3C2=O)cc1`, the Pct of control is 93.2%. Under `CC1(C)CCC(C)(C)c2cc(NC(=O)c3ccc(C(=O)O)cc3)ccc21` stands 92.2%. Then `CCOC(=O)c1ccc(C#Cc2ccc3c(c2)C(C)(C)CCS3)nc1`, with 106%. Then `COc1ccc(COc2cc3oc(=O)c4cc(C(C)O)ccc4c3cc2OC)cc1` (stereo not shown), with 78.7%; and `NC(=O)N/N=C/c1ccc([N+](=O)[O-])o1`, with 106%.

`CCOc1ccccc1-n1c(C(C)N2CCN(C(=O)COc3ccc(Cl)cc3)CC2)nc2ccccc2c1=O` (stereo not shown) displayed a Pct of control of 100%. Then `CCOc1nc2cccc(C(=O)O)c2n1Cc1ccc(-c2ccccc2-c2nn[nH]n2)cc1`, with 95%; and `CN1CCCC1c1cccnc1.O=C(O)C(O)C(O)C(=O)O.O=C(O)C(O)C(O)C(=O)O` (stereo not shown), with 91.9%; and `CC(C)(C)c1cc(C(C)(C)C)c(NC(=O)c2c[nH]c3ccccc3c2=O)cc1O`, with 111%. With `Cc1cc([N+](=O)[O-])ccc1NS(=O)(=O)c1cc(Cl)ccc1Cl`, the Pct of control was found to be 87.8%. The compound `Br.CN1C2CC(OC(=O)C(CO)c3ccccc3)CC1C1OC12` (stereo not shown) had a Pct of control of 98.3%. `O=[N+]([O-])C=Cc1ccc2c(c1)OCO2` registered a Pct of control of 40.3%.

In turn, `O=[N+]([O-])c1ccc2c(c1)S(=O)(=O)C=C2` displayed a Pct of control of 58.2%. As for `CC(=O)NS(=O)(=O)c1ccc(NC(=O)c2ccccc2C(=O)O)cc1`, the Pct of control came out at 96.2%. Then `CN(C)CCCN1c2ccccc2Sc2ccc(Cl)cc21.Cl`, with 90.9%; and `c1ccc(Cn2c(-c3ccc(OCC(C4CCNCC4)n4c(-c5ccccc5)nc5ccccc54)cc3)nc3ccccc32)cc1` (stereo not shown), with 21.2%. Under `CN(C)CCc1ccc(O)cc1` stands 89.6%.

With `Cc1ccc(Nc2nccc(N(C)c3ccc4c(C)n(C)nc4c3)n2)cc1S(N)(=O)=O`, the Pct of control turned out to be 84.3%. `CC1(COc2ccc3c(c2)ncn3-c2ccc3cccc(N4CCC(N)CC4)c3n2)COC1` returned a Pct of control of 47.3%. `CCCC(NC(=O)C(C#N)=Cc1cccc(Br)n1)c1ccccc1` (stereo not shown) returned a Pct of control of 20.3%. Then `CC(=O)Nc1ccc(C(=O)Nc2ccccc2N)cc1`, with 96.8%; and `CC(C)Cc1ccc(C(C)C(=O)O)cc1` (stereo not shown), with 93%. Under `O=C(CCCCCCC(=O)Nc1ccc([C@H]2O[C@@H](CSc3nc(-c4ccccc4)c(-c4ccccc4)o3)C[C@@H](c3ccc(CO)cc3)O2)cc1)NO` stands 20.4%; under `O=C1c2cccc(O)c2C(=O)c2c(O)cc(CO)cc21`, 33.9%.

Turning to `COCCOc1ccc2c(c1)ncn2-c1ccc2cccc(N3CCC(N)CC3)c2n1`, the Pct of control was determined as 51.7%. In turn, `CCn1nc(C(=O)O)c(=O)c2cc3c(cc21)OCO3` came in with a Pct of control of 86.4%. In turn, `COc1cccc2c1C(=O)c1c(O)c3c(c(O)c1C2=O)CC(O)(C(=O)CO)CC3OC1CC(N)C(OC2CCCCO2)C(C)O1` (stereo not shown) had a Pct of control of 56.6%.

`COC(=O)Nc1nc2ccc(Sc3ccccc3)cc2[nH]1` yielded a Pct of control of 96.8%. `O=C1c2c(O)cc(O)cc2O[C@H](c2cc(O)c(O)c(O)c2)[C@H]1O` gave a Pct of control of 71.3%. Under `O=C(C=Cc1cccc(S(=O)(=O)Nc2ccccc2)c1)NO` stands 103%. The compound `Cc1cc(Nc2ccc(NC(=O)c3ccc(Nc4ccnc5ccccc45)cc3)cc2)nc(N)n1` displayed a Pct of control of 17.7%.

In turn, `CN1CCc2cc3c(cc2C1C1OC(=O)c2c1ccc1c2OCO1)OCO3` (single isomer, unassigned; (+)) had a Pct of control of 93.7%. In turn, `CCOc1nc2cccc(C(=O)O)c2n1Cc1ccc(-c2ccccc2-c2nc(=O)o[nH]2)cc1` registered a Pct of control of 94.5%.

Take `OCc1c[nH]c2ccccc12`: the Pct of control was determined as 76.2%. Turning to `Cc1cccc(C)c1NC(=O)C1CCCCN1C.Cl` (stereo not shown), the Pct of control stood at 95.5%. The compound `Cc1cc(NC(=O)c2cccc(NC(=O)C=CCN(C)C)c2)ccc1Nc1nccc(-c2cccnc2)n1` yielded a Pct of control of 80.7%. For `CCCCCCOC(=O)N=C(N)c1ccc(NCc2nc3cc(C(=O)N(CCC(=O)OCC)c4ccccn4)ccc3n2C)cc1`, the Pct of control is recorded as 94.2%.

`CC(=O)CCCCn1c(=O)c2c(ncn2C)n(C)c1=O`: the Pct of control was 88.5%. `CC1=CC(=O)NS(=O)(=O)O1.[K]`: the Pct of control was 95.6%. Take `CNS(=O)(=O)Cc1ccc2[nH]cc(CCN(C)C)c2c1.O=C(O)CCC(=O)O`: the Pct of control is 102%.

The compound `CNCC(O)c1ccc(O)c(O)c1.O=C(O)C(O)C(O)C(=O)O` (stereo not shown) came in with a Pct of control of 92.6%. Then `COc1cc(OC)c(OC)cc1C=O`, with 91.5%; and `CCOc1nc2cccc(C(=O)OC(C)OC(=O)OC3CCCCC3)c2n1Cc1ccc(-c2ccccc2-c2nn[nH]n2)cc1` (stereo not shown), with 32.4%. The compound `C=CC(=O)Nc1cccc(Sc2nc(Nc3ccc(N4CCN(C)CC4)cc3)ncc2Cl)c1` had a Pct of control of 91.7%. As for `O=c1cc(-c2cccc3c2Sc2ccccc2S3)oc(N2CCOCC2)c1`, the Pct of control was determined as 88.7%.

As for `Cc1c(CN2CCN(C(=O)C(C)O)CC2)sc2c(N3CCOCC3)nc(-c3cnc(N)nc3)nc12` (stereo not shown), the Pct of control worked out at 96.8%. Then `O=C(c1ccc(F)cc1)C1CCN(CCn2c(=O)[nH]c3ccccc3c2=O)CC1`, with 84.3%; and `Nc1ccccc1NC(=O)c1ccc(CNC(=O)OCc2cccnc2)cc1`, with 96.2%. Turning to `CN(CC(=O)N(Cc1ccc(C2CCCCC2)cc1)c1ccc(C(=O)O)cc1)S(=O)(=O)c1c(F)c(F)c(F)c(F)c1F`, the Pct of control came to 24.1%. Under `Cc1cccc(N(C)C(=S)Oc2ccc3ccccc3c2)c1` stands 101%; under `COc1ccc(-c2nc3ccc(C4=NNC(=O)CC4C)cc3[nH]2)cc1` (stereo not shown), 74.1%. `CC(NC(=O)C(O)c1cc(F)cc(F)c1)C(=O)NC1C(=O)N(C)c2ccccc2-c2ccccc21` (stereo not shown) displayed a Pct of control of 105%.

The values are drawn from article PMC12751014, “Non-Catalytic Inhibitors of the p38/MK2 Interface: Repurposing Approved Drugs to Target Neuroinflammation in Alzheimer’s Disease” (Journal of Medicinal Chemistry, 2025).
